Experimental data from PubChem BioAssay AID771 (SRMLSC, 2007).
Where “and” joins values, the source holds several entries; their conditions need not be identical. Equal values may be shown once. About 55 (2%) of roughly 3,300 compounds were called active. This is one part of a sample in which actives are shown more often than they occur.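 Rule for the calls: active = growth inhibition above 90%, meaning viable cell count by imaging cut by more than 90% versus vehicle controls; inactive = growth inhibition below 90%.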 Some compounds were tested as several samples or in several runs, with calls that do not always agree.

Assay: HT29 colon tumor cell growth inhibition, primary screen, imaging, high content imaging, 48 h, CellTiter-Glo (AID 771);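 for condensed nuclei: condensed means Hoechst nuclear area under control median minus 1.5 SD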
Details: HCS imaging cell count, at 10 µM, stronger effect = higher value; for condensed nuclei: measured here: percent cells with condensed nuclei
[1] = measured here: ATP CellTiter-Glo viability inhibition

| Structure (SMILES) | growth inhibition | growth inhibition [1] | condensed nuclei |
| --- | --- | --- | --- |
| CN(C)CC(O)COc1ccc(C(C)(C)c2ccc(OCC(O)CN(C)C)cc2)cc1 (stereo not drawn) | 99.1% (active) | 95.7% | 29.1% |
| CN(C)CCCN1c2ccccc2Sc2ccc(C(F)(F)F)cc21 | 93.8% (active) | – | 30.8% |
| C=CCn1c(-c2ccccc2)n[nH]c1=S | -21.6% (inactive) | -24.2% | 2.91% |
| CN(C)CCCN1c2ccccc2CCc2ccccc21 | -27.8% (inactive) | – | 2.51% |
| Cc1nc(=O)c(-c2ccccc2)c(C)n1-c1ccc(S(N)(=O)=O)cc1 | -25.6% (inactive) | -8.56% | 2.99% |
| COCCNC(=O)c1c(N)n(CCC2=CCCCC2)c2nc3ccccc3nc12 | 39.4% (inactive) | 20.4% | 2.68% |
| CN1CCN(CCCN2c3ccccc3Sc3ccc(Cl)cc32)CC1 | -16.4% (inactive) | – | 1.86% |
| CC(CN1c2ccccc2Sc2ccccc21)N(C)C (stereo not drawn) | 65.5% (inactive) | – | 6.11% |
| OCCN1CCN(CCCN2c3ccccc3Sc3ccc(Cl)cc32)CC1 | 84.9% (inactive) | – | 46.7% |
| CNCCCN1c2ccccc2CCc2ccccc21 | 95.8% (active) | – | 13.8% |
| CCCCCCc1cc2cc(-c3nnc(-c4ccccc4O)o3)c(=O)oc2cc1O | 4.58% (inactive) | 3.73% | 3.18% |
| CN(C)CCC=C1c2ccccc2CCc2ccccc21 | 28.2% (inactive) | – | 6.45% |
| CCOc1cc2nc(-c3ccc(OC)c(OC)c3)nc(N3CCOCC3)c2cc1OC | 97.2% (active) | 90% | 39.3% |
| Nc1ccc(Cl)cc1/C(=N/O)c1ccccc1 | 33.8% (inactive) | -14.5% | 3.59% |
| COC(=O)CN(c1nc(C)c(Br)c(OC)n1)S(=O)(=O)c1ccc(C)cc1 | 28.7% (inactive) | 6.19% | 1.9% |
| CCCCOc1cccc(-c2nnc(N)s2)c1 | 2.4% (inactive) | -0.17% | 3.96% |
| Cc1ccc2[nH]c3c(N4CCN(Cc5ccccc5)CC4)ncnc3c2c1 | 16% (inactive) | -1.83% | 2.02% |
| Cc1cccc(-n2ncc3c(NCCN4CCOCC4)ncnc32)c1 | 15.5% (inactive) | 9.31% | 3.92% |
| COCc1cc(=O)[nH]c(Nc2nc3ccccc3o2)n1 | 89.2% (inactive) | 76.3% | 2.5% |
| Cc1c(O)c(CN2CCCC(C)C2)cc2c3c(c(=O)oc12)CCC3 (stereo not drawn) | -14.5% (inactive) | -14.7% | 1.69% |
| COC(=O)c1ccc(C2NC(C(=O)O)CS2)cc1 (stereo not drawn) | 16% (inactive) | -10.7% | 1.25% |
| COc1ccccc1N1CCN(C2CCN(C(=O)c3cccs3)CC2)CC1 | 32% (inactive) | 11.2% | 4.31% |
| CCOC(=O)c1c(-c2cccs2)csc1NC(=O)CCCC(=O)O | 5.6% (inactive) | 4.31% | 1.96% |
| CN(C)CCCN1c2ccccc2Sc2ccccc21 | 40.7% (inactive) | – | 5.02% |
| NC(Cc1ccc(Oc2ccc(O)cc2)cc1)C(=O)O (stereo not drawn) | -13.8% (inactive) | – | 5.21% |
| COc1cccc(C2/C(=C(/O)c3cnn(-c4ccccc4)c3C)C(=O)C(=O)N2CCN(C)C)c1 (stereo not drawn) | 51.1% (inactive) | -8.25% | 1.69% |
| OC(CCN1CCCC1)(c1ccccc1)C1CCCCC1 (stereo not drawn) | 57.7% (inactive) | – | 7.95% |

| Structure (SMILES) | growth inhibition | growth inhibition [1] | condensed nuclei |
| --- | --- | --- | --- |
| CCOC(=O)C1=C(C)N=C2SC(C)C(=O)N2C1c1ccc(OC(C)=O)c(OC)c1 (stereo not drawn) | 42.7% (inactive) | 12.7% | 1.51% |
| Cc1cccc(OCc2nc(C)cc(=O)[nH]2)c1 | 37.9% (inactive) | 1.04% | 2.19% |
| CCCCCCCCNC(C)C(O)c1ccc(SC(C)C)cc1 (stereo not drawn) | 99.7% (active) | – | 50% |
| CNCCCC1c2ccccc2C=Cc2ccccc21 | 98% (active) | – | 25% |
| COC(=O)Nc1nc2ccc(Sc3ccccc3)cc2[nH]1 | 90.4% (active) | – | 42% |
| CCCCOc1ccc(C)cc1CN(CCO)CCO | -4.82% (inactive) | 1.6% | 1.37% |
| CN1CCN(CCCN2c3ccccc3Sc3ccc(C(F)(F)F)cc32)CC1 | 99.7% (active) | – | 45.5% |
| O=C(NCCN1CCCCC1)/C(=N\O)c1ccccc1 | -0.27% (inactive) | -18.5% | 1.08% |
| C=C1[C@@H](C)C2[C@H](Cc3ccccc3)NC(=O)[C@]23OC(=O)CC[C@H](O)CCC[C@H](C)C/C=C/[C@H]3[C@@H]1O (stereo partly drawn) | 92.4% (active) | – | 18.2% |
| C=CCN(C(=O)CCC(=O)O)C1CC(=O)N(c2ccc(OC)cc2)C1=O (stereo not drawn) | -35.5% (inactive) | -24.9% | 1.95% |
| Fc1ccc(-c2cnc[nH]2)cc1 | 7.2% (inactive) | -20.5% | 1.71% |
| CCOC(=O)c1sc2c(c1C)c(=O)c(C(=O)OCC)cn2CC | -35.2% (inactive) | -21.7% | 0.84% |
| COC(=O)c1cc(Br)c(=O)n(Cc2ccco2)c1 | 48.5% (inactive) | -15.8% | 2.45% |
| CN(C)CCCN1c2ccccc2Sc2ccc(Cl)cc21 | 92.7% (active) | – | 22.1% |
| C[C@]12CC[C@@H]3c4ccc(O)cc4CC[C@H]3[C@@H]1CC[C@@H]2OC(=O)CCC(=O)O | -33.9% (inactive) | – | 0.84% |
| CCCCCNC(=O)c1c(N)n(/N=C/c2ccco2)c2nc3ccccc3nc12 | 44.5% (inactive) | 5.72% | 0.77% |
| CC(=O)c1ccc(O)c(CO)c1 | -13.1% (inactive) | -11.8% | 2.86% |
| COc1ccc(OC)c(C(O)c2coc3ccc(O)c(CN4CCOCC4)c23)c1 (stereo not drawn) | -2.41% (inactive) | -6.82% | 4.2% |
| COc1cc(/C=C/C(=O)CC(=O)/C=C/c2ccc(O)c(OC)c2)ccc1O | 95.8% (active) | – | 35.4% |
| CCCCOc1cc(C(=O)NCCN(CC)CC)c2ccccc2n1 | 2.54% (inactive) and 97.2% (active) | – | 0.87% and 22.7% |
| Cc1ccc(CNC(=O)c2cc3c(=O)n4ccccc4nc3n(Cc3ccco3)c2=N)cc1 | 38.7% (inactive) | 10.6% | 1.03% |
| COCCOC(=O)C1=C(C)NC(SCC(=O)NC(C)(C)C)=C(C#N)C1c1ccco1 (stereo not drawn) | 34.7% (inactive) | -24.4% | 3.96% |
| Cc1cc(=O)oc(C)c1C(=O)Nc1ccc2nsnc2c1 | 31.3% (inactive) | -17.1% | 3.08% |
| CN(C)CCCN1c2ccccc2CCc2ccc(Cl)cc21 | 89.6% (inactive) | – | 39.3% |
| CCc1ccc(NC(=O)CSC2=C(C#N)C(c3ccco3)C3=C(CCCC3=O)N2)cc1 (stereo not drawn) | 86.5% (inactive) | 58.1% | 11.8% |
| CSc1ccc2c(c1)N(CCC1CCCCN1C)c1ccccc1S2 (stereo not drawn) | 8.58% (inactive) | – | 2.87% |
